Experimental findings from PubChem BioAssay are described below.

Assay [1] is described as follows: rapamycin-like changes in RPL19A-GFP expression – cell-based, S. cerevisiae, multiplex flow cytometry, primary screen (AID 1862; in the data active = percent of DMSO control GFP below about 86%;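 also: lower values mimic rapamycin by blocking the RPL19A rise seen in DMSO cells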). The following applies: S. cerevisiae RPL19A-GFP strain, flow cytometry fluorescence, 3 h; at 10 µM; stronger effect = lower value.
Assay [2] in a line: TOR pathway GLN3 branch reporter MEP2-GFP changes – S. cerevisiae, multiplex flow cytometry, primary screen (AID 1867;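 active = GFP response, as percent of the DMSO control, above the screen-wide mean plus 3 SD, about 139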;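 also: median GFP channel fluorescence of barcode-gated MEP2-GFP cells measured by flow cytometry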). The following applies: S. cerevisiae MEP2-GFP strain, 3 h, at 10 µM, stronger effect = higher value, 100% means same as DMSO wells. For orientation: In flow cytometry, cells or beads pass a laser one at a time.
A short description of assay [3]: TOR pathway RTG branch CIT2 reporter changes – S. cerevisiae, GFP fusion, multiplex flow cytometry, primary screen (AID 1870;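 active = percent response above a set limit, the screen-wide mean plus 3 SD, cut at about 130% in these data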;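 also: barcoded CIT2-GFP strain pooled with four other GFP strains with rapamycin as positive control; median GFP fluorescence per well over plate mean of DMSO wells so 100% = DMSO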). The following applies: S. cerevisiae CIT2-GFP expression, 3 h, at 10 µM, stronger effect = higher value.
Assay [4] is described as follows: TOR pathway LAP4-GFP level changes – S. cerevisiae, multiplex flow cytometry, primary screen (AID 1873;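 active = GFP signal, as percent of the solvent control, above the screen mean plus 3 SD, about 149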). As to conditions: S. cerevisiae LAP4-GFP expression, 3 h, at 10 µM, stronger effect = higher value.
The nature of assay [5]: yeast AGP1-GFP level changes, GLN3 branch – cell-based, multiplex flow cytometry, S. cerevisiae, primary screen (AID 1887;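 active = GFP signal above the screen-wide mean plus 3 SD, that is over about 124.5% of the solvent control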;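 also: AGP1-GFP fusion strain of S. cerevisiae within a five-strain barcoded multiplex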). As to conditions: 3 h, at 10 µM, stronger effect = higher value.
Assay [6] can be described thus: reduced mouse 2C T cell binding to pMHC/ICAM-1 vesicles – MLPCN validation set, flow cytometry, LFA-1/ICAM-1 modulator project, pilot screen (AID 2523;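 active = response below a set limit, under 55% cells CD8-positive and vesicle-bound, and CD8 cells' 90th-percentile brightness under 279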;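 as to vesicle binding response: mean PE anti-B7-1 fluorescence of CD8+ cells relative to row control; 100% = QL9-loaded vesicles with DMSO vehicle in the same plate row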). The following applies: 2C mouse CD8+ T cells, at 7 µM, stronger effect = lower value; double positive events: measured here: CD8+/vesicle+ event percentage.
A short description of assay [7]: calorie-restriction mimetic ROS inhibitors, yeast – validation compound set, pilot screen (AID 2706;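 active = superoxide response below 65% of plate, a cut near 3 SD across the whole screen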;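 also: yeast exposed to compound for one week at 30 degrees C before staining; 100% = mean of all compound wells on the same plate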). The following applies: S. cerevisiae aging, superoxide DHE fluorescence; at 10 µM, stronger effect = lower value.
Assay [8] concerns the target Beta-adrenergic receptor kinase 1 (Homo sapiens) (UniProt P25098). As to the kind of experiment: GRK2 binders displacing RNA aptamer, biochemical, validation, human GRK2, bead flow cytometry (AID 488806;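 active = aptamer binding inhibition above 30%, about 3 SD of noise from non-fluorescent compounds; inactive = inhibition at or below 30%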). As to conditions: bead-bound GRK2, FAM-aptamer displacement, at 10 µM, stronger effect = higher value.
The target of assay [9] is AP-2 complex subunit beta (Homo sapiens) (UniProt P63010). The assay can be described thus: beta-arrestin/AP2 interaction blockers – biochemical, validation set, GST-AP2 beads, flow cytometry, pilot screen (AID 504541;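 active = inhibition above 54%, about 3 SD of non-fluorescent compounds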;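 also: AP2 carries R879A mutation and is captured from E. coli lysate; bead-bound FITC arrestin peptide fluorescence measuring arrestin peptide binding to AP2; 0% = DMSO wells and 100% = excess unlabeled arrestin peptide control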). As to conditions: FITC arrestin peptide, at 10 µM, stronger effect = higher value, AP2 beta2 appendage fragment, R879A mutant.
AP-2 complex subunit beta (Homo sapiens), sequence (P63010 whole entry, looked up, the tested form may be a part, one chain of several): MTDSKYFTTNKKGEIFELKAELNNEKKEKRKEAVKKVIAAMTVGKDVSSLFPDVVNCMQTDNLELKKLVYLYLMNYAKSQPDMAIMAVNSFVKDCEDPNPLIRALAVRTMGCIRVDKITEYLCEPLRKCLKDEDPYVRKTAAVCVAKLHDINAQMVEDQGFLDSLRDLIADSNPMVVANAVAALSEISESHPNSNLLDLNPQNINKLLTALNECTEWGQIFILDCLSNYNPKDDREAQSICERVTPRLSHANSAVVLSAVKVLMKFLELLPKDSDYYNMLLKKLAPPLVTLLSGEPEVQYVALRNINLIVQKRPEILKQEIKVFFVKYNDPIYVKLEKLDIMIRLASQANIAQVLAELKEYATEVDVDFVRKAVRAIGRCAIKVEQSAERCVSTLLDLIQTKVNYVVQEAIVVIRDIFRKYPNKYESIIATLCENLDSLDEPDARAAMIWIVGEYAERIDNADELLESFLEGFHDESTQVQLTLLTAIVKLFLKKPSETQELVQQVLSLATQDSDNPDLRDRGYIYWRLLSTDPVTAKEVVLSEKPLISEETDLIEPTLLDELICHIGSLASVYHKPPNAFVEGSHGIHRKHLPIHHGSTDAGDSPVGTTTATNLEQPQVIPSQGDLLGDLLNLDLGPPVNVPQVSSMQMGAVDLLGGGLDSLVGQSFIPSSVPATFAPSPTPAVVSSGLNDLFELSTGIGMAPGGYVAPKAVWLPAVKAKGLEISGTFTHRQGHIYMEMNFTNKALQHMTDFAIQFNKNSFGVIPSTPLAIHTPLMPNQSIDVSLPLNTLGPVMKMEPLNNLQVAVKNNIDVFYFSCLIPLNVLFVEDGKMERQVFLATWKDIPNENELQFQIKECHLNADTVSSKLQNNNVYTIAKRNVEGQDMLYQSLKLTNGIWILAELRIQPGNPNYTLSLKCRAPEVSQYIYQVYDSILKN
A short description of assay [10]: cytosolic pH regulators acting via V-ATPase – S. cerevisiae, pHLuorin, HTS validation (AID 504600).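 Also: plate controls were DMSO for no effect and reference compound for full effect.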 As to conditions: V-ATPase proton transport, at 10 µM, stronger effect = higher value.
Assay [11] concerns anti-desmoglein-3 scFv antibody binding to human DSG3. The assay can be described thus: blockers of pathogenic pemphigus antibody–desmoglein-3 binding – biochemical, validation compound set, bead-based, flow cytometry, pilot screen (AID 588368;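 active = binding below the plate cutoff, the plate median minus 3 SD, with a reading above zero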;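 also: signal is the median channel fluorescence of bead-bound GFP antibody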). The following applies: Protein G beads, DSG3-Fc, scFv-GFP binding, at 10 µM, stronger effect = lower value.
Assay [12] in a line: Nile Red efflux blockade in pump-expressing yeast – validation compound set, multiplex, phenotypic, pilot screen (AID 588506;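 active = efflux inhibition above 0.42, the validation set average plus 4 SD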;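 also: Nile Red retained in cells so higher fluorescence means more efflux inhibition; 0 = negative control wells and 1 = enniatin B 25 µM full block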). The following applies: S. cerevisiae pump-expressing triplex, Nile Red efflux flow cytometry; at 10 µM; stronger effect = higher value; the pumps come from Candida albicans.
Assay [13] concerns the target ATP-binding cassette sub-family B member 6 (Homo sapiens) (UniProt Q9NP58). As to the kind of experiment: blockers of ABCB6-driven porphyrin uptake – K562-ABCB6 cells, flow cytometry, validation set, pilot screen (AID 588550;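 active = inhibition above the screen-wide mean plus 3 SD, about 51%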;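 also: 0% = DMSO wells and 100% = benzethonium chloride 70 µM positive control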). The following applies: K562-ABCB6 porphyrin accumulation, 1 h, at 10 µM, stronger effect = higher value.
Assay [14] can be described thus: AML differentiation inducers, ER-HoxA9 marrow cells – cell-based, GFP/MAC1 double positive, flow cytometry, validation set, primary screen (AID 588685;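 active = differentiation response of at least 50%, scaled between solvent and reference control, from cells with both markers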;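 also: compound exposure lasts four days before antibody staining and flow analysis; 0% = DMSO wells and 100% = 5 µM fulvestrant positive control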). As to conditions: stronger effect = higher value, normalized: vehicle 0, fulvestrant 100.
The target in assay [15] is Integrin beta-1 (Homo sapiens) + Integrin alpha-4 (Homo sapiens) (UniProt P13612+P05556). As to the kind of experiment: alpha4beta1 integrin LIBS antibody binding reduction – U937 cells, HUTS-21 mAb, flow cytometry, validation set, VLA-4 allosteric modulator project, pilot screen (AID 2674;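 active = inhibition above 50%, about 3 SD of the validation set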;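 also: antibody binding induced by the VLA-4 ligand LDV present at three times its Kd; 0% = LDV ligand with antibody and no compound and 100% = antibody without LDV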). The following applies: HUTS-21 LIBS mAb binding, at 6.7 µM, stronger effect = higher value, binding induced by LDV ligand.
Integrin beta-1 (Homo sapiens) + Integrin alpha-4 (Homo sapiens), sequence (P05556 whole entry, looked up): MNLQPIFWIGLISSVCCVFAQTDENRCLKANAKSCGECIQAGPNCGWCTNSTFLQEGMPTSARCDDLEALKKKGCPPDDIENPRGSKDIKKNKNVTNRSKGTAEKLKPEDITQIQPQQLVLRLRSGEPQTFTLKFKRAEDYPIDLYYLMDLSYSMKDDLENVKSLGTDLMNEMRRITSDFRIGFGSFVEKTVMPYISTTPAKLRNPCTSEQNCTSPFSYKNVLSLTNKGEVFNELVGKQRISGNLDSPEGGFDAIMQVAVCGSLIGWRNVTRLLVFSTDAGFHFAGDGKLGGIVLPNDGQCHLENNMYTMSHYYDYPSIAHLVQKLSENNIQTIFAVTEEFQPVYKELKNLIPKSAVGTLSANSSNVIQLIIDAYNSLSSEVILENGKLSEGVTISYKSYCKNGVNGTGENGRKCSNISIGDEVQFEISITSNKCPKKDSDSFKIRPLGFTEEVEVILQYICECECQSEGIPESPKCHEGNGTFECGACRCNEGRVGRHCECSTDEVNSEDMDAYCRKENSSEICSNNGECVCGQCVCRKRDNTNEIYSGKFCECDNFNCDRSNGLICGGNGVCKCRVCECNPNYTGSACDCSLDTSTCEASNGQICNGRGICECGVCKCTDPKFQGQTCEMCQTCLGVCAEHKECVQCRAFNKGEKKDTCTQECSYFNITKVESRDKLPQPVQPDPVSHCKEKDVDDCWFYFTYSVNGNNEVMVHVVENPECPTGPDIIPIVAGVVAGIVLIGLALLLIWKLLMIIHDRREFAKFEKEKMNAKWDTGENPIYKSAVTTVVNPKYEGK
Integrin beta-1 (Homo sapiens) + Integrin alpha-4 (Homo sapiens), sequence (P13612 whole entry, looked up): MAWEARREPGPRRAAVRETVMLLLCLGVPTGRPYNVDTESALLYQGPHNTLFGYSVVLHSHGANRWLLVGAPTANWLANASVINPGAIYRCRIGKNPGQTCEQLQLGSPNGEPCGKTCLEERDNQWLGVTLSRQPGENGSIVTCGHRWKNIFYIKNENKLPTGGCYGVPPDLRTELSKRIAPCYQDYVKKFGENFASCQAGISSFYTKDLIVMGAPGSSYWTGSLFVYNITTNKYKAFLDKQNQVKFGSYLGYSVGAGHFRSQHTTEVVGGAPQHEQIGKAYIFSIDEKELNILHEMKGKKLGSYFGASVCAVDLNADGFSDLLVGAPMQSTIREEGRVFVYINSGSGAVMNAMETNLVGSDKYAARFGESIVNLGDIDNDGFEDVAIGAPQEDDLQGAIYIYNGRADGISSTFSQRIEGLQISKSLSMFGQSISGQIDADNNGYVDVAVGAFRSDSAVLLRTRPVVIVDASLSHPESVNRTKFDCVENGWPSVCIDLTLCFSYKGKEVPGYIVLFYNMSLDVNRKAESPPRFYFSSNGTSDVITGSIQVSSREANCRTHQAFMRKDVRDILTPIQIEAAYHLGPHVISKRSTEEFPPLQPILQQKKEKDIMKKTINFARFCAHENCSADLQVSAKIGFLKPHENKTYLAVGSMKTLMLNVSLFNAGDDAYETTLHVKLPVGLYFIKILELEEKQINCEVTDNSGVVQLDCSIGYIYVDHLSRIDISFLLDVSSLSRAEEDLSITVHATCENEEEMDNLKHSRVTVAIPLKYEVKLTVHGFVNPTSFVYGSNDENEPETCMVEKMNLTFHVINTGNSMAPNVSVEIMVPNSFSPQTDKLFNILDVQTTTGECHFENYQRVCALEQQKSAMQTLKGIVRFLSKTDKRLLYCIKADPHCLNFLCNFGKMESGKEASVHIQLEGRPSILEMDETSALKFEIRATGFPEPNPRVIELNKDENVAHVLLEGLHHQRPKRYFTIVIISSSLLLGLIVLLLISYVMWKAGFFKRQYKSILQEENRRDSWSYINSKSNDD

The target of assay [16] is Beta-2 adrenergic receptor (Homo sapiens) (UniProt P07550). As to the kind of experiment: agonist-induced loss of surface beta2AR – cell-based, FAP fluorogen, flow cytometry, validation set, pilot screen (AID 504459;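 active = percent response above 42, roughly 3 SD of non-fluorescent test compounds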;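 also: agonist-driven loss of surface beta2AR via internalization measured by FAP dye flow cytometry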). The following applies: Am2.2-beta2AR cells, at 10 µM, stronger effect = higher value.
Beta-2 adrenergic receptor (Homo sapiens), sequence (P07550 whole entry, looked up): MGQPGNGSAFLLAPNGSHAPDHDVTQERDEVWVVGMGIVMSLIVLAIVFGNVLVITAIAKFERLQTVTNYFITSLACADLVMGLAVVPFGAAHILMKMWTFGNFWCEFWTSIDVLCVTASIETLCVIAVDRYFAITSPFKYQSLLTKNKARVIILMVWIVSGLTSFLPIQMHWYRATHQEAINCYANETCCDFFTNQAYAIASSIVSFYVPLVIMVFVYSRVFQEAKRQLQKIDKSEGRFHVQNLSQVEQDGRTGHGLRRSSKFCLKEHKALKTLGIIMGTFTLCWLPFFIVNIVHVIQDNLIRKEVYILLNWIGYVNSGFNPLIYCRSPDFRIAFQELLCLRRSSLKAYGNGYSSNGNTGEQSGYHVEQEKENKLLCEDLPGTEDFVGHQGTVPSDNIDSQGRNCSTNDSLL

SMILES strings stand for the structures. Inconclusive results are not listed. Calls of active or inactive are those of the source. Rule as the data show it, unless noted: active = response above about 15%; inactive = the rest.

Beta-adrenergic receptor kinase 1 (Homo sapiens), sequence (P25098 whole entry, looked up): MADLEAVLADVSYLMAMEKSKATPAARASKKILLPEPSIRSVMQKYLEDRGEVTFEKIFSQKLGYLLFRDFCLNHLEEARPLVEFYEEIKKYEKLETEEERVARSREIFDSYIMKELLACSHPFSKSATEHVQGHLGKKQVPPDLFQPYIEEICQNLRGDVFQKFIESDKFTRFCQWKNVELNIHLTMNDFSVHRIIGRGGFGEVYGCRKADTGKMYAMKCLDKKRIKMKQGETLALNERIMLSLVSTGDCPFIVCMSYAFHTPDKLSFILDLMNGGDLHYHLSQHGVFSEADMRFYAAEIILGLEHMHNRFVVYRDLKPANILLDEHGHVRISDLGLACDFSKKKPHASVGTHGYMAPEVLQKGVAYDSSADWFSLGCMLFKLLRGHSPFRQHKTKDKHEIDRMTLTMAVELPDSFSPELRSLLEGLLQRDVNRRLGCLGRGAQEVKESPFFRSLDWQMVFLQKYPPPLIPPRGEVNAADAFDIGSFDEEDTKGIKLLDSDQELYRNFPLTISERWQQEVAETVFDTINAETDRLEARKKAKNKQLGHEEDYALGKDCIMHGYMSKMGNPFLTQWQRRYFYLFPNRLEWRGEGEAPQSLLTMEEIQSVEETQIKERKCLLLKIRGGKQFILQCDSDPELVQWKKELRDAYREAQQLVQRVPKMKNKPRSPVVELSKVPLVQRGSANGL
ATP-binding cassette sub-family B member 6 (Homo sapiens), sequence (Q9NP58 whole entry, looked up): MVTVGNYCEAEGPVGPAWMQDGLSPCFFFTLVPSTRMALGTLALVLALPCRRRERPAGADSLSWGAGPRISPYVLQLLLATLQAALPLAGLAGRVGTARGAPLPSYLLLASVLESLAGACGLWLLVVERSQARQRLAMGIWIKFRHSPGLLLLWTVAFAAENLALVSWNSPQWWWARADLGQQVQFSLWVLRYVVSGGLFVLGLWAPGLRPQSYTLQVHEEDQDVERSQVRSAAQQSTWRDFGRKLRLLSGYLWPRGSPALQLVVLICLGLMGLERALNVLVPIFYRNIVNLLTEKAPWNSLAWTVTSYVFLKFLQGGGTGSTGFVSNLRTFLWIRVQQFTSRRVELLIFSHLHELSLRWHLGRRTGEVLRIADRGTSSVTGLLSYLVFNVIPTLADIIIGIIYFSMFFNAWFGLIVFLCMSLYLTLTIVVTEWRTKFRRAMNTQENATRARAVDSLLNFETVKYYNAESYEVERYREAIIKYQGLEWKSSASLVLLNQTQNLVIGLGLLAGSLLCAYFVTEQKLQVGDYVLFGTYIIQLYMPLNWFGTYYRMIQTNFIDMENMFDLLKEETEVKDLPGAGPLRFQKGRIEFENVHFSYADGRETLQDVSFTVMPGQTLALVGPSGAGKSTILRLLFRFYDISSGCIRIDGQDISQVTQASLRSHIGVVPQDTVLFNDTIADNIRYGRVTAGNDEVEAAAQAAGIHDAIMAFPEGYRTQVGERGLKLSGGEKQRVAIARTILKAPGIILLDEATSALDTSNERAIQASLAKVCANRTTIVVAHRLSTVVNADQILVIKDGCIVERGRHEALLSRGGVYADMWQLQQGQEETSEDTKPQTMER

Consider `Clc1ccc(Cn2c(CN3CCCC3)nc3ccccc32)cc1`, for which, in assay [1], the percent of DMSO control GFP was 100% (inactive). In addition, the GFP response vs DMSO in [2] was 104% (inactive); in [4], 100% (inactive). Further, the percent response of DMSO control in assay [3] is 107% (inactive). Moreover, the GFP response, % of DMSO in assay [5] is 102% (inactive). Besides, the double positive events in assay [6] was found to be 56.4%. In addition, in assay [6], the vesicle binding response was 98% (inactive). Further, the superoxide response (% of plate) in assay [7] is 105% (inactive). The aptamer binding inhibition in [8] was -1% (inactive). Besides, the inhibition (usually the drop in the measured response relative to a control, in per cent) is 1.97% (inactive) in assay [9] and 4% (inactive) in assay [13]. Besides, the response in [10] is -2.91% (inactive). Besides, the binding (% of control) in assay [11] is 102% (inactive). For the same molecule, in assay [12], the efflux inhibition (fraction of control) is -0.43 (inactive). Further, the differentiation response in assay [14] was -22.8% (inactive).
Regarding `Cc1ccc(NCCC(=O)c2ccccc2)cc1Cl`, the percent of DMSO control GFP in [1] is 86.2% (inactive). The GFP response vs DMSO in assay [2] was 110% (inactive); in assay [4], 78.7% (inactive). Moreover, in assay [3], the percent response of DMSO control was 110% (inactive). Further, in assay [6], the double positive events turned out to be 63%. Moreover, the vesicle binding response in assay [6] was 171% (inactive). Also, the inhibition in assay [15] is 28.8% (inactive); in assay [9], -12.3% (inactive); in [13], 10% (inactive). In assay [7], the superoxide response (% of plate) is 99.7% (inactive). Further, the aptamer binding inhibition in assay [8] was 2% (inactive). Besides, the figures for the response in assay [16] and in assay [10] were 2.53% (inactive) and 2.25% (inactive), respectively. The binding (% of control) in assay [11] was 98% (inactive). The efflux inhibition (fraction of control) in assay [12] is -0.24 (inactive). For the same molecule, in assay [14], the differentiation response was -0.82% (inactive).
As for `COc1ccc(-c2onc(C)c2-c2ccc(C(=O)OC(C)C)o2)c(O)c1`, in assay [1], the percent of DMSO control GFP is 102% (inactive). For the same molecule, the values for the GFP response vs DMSO in assay [2] and in [4] were 109% (inactive) and 102% (inactive), respectively. Besides, the percent response of DMSO control in assay [3] is 93.4% (inactive). Moreover, the GFP response, % of DMSO in assay [5] is 90.1% (inactive). The same molecule gave a double positive events in assay [6] of 71.4%. Further, the inhibition in assay [15] is 2.93% (inactive); in assay [9], -6.7% (inactive); in [13], 5% (inactive). The superoxide response (% of plate) in [7] was 95.6% (inactive). Moreover, the aptamer binding inhibition in assay [8] is -3% (inactive). For the same molecule, the response in assay [16] is 58.6% (active); in assay [10], -0.7% (inactive). The binding (% of control) in assay [11] is 105% (inactive). The efflux inhibition (fraction of control) in assay [12] was -0.02 (inactive). The differentiation response in assay [14] was 13% (inactive).
As for `Cc1cc(-c2ccccc2)nnc1NCCN1CCOCC1`, the percent of DMSO control GFP in assay [1] is 102% (inactive). Besides, the GFP response vs DMSO in assay [2] is 114% (inactive); in assay [4], 74.3% (inactive). Further, the percent response of DMSO control in assay [3] was 93.9% (inactive). Besides, in assay [6], the double positive events is 67.8%. For the same molecule, in assay [6], the vesicle binding response is 223% (inactive). Also, the inhibition in assay [15] was 0.64% (inactive); in [9], -1.22% (inactive); in [13], 19% (inactive). For the same molecule, the superoxide response (% of plate) in assay [7] is 94.8% (inactive). Moreover, the aptamer binding inhibition in assay [8] was 32% (active). Also, the response in assay [16] is 2.57% (inactive); in assay [10], -0.98% (inactive). Further, the binding (% of control) in assay [11] was 109% (inactive). Also, the efflux inhibition (fraction of control) in assay [12] was 0 (inactive). In addition, the differentiation response in assay [14] is 4.09% (inactive).
As for `CC12CCC(C(=O)N3CCCCC3)([C@H](Br)C1=O)C2(C)C` (some centres undefined), the percent of DMSO control GFP in [1] was 90.6% (inactive). The figures for the GFP response vs DMSO in assay [2] and in assay [4] were 119% (inactive) and 78.7% (inactive), respectively. Moreover, the percent response of DMSO control in assay [3] was 101% (inactive). For the same molecule, the double positive events in assay [6] is 65.8%. Further, in [6], the vesicle binding response is 272% (inactive). The figures for the inhibition in assay [15], in [9] and in assay [13] were 8.4% (inactive), -4.61% (inactive) and 11% (inactive), respectively. In addition, the superoxide response (% of plate) in [7] is 101% (inactive). Moreover, in [8], the aptamer binding inhibition was -1% (inactive). In addition, the response in assay [16] was -6.79% (inactive); in assay [10], 0.52% (inactive). For the same molecule, the binding (% of control) in assay [11] is 98.5% (inactive). For the same molecule, the efflux inhibition (fraction of control) in assay [12] was -0.13 (inactive). Also, in assay [14], the differentiation response was -1.64% (inactive).
